Drawing on PMC7862700, “An all-to-all approach to the identification of sequence-specific readers for epigenetic DNA modifications on cytosine”, this text covers binding signal for one sequence.

Holding throughout (assay): DAPPL (digital affinity profiling via proximity ligation, sequencing); 10 mM Tris-HCl pH 7.5, 50 mM NaCl, 1 mM DTT, 4% glycerol, room temperature, 30 min; GST-TFs on glutathione beads, 16-mer random dsDNA library, 0.1% formaldehyde crosslink after washing; high values mean tight binding
For one test, the target named is T1, FEV (Homo sapiens, UniProt Q99581 1-238).
T1 sequence: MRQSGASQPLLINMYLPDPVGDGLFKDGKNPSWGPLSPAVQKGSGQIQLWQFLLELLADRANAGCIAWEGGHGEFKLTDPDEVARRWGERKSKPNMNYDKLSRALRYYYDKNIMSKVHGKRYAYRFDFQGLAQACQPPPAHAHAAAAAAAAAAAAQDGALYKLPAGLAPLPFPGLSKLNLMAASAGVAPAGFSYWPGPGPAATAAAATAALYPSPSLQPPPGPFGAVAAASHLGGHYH
Conditions: protein: recombinant; tags: N-terminal GST; dsDNA, one strand shown. The method in brief:
(§1)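 In yeast, human transcription factors were expressed with a GST fusion, then pulled down on glutathione beads and given DNA barcodes. Pooled with a tag-only sample, they were exposed to 200 nmole of a 16-mer random double-stranded DNA library (Tris/NaCl/DTT/glycerol buffer, room temperature, 30 min), washed, crosslinked with 0.1% formaldehyde, proximity-ligated using BsaI/T4 ligase for 1 h at 37 °C, PCR-amplified and read on an Illumina NextSeq500. Each hexamer's frequency of reads for a factor, divided by the matching frequency for the tag-only sample, gives the binding signal.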

A further test addresses ETV5 (Homo sapiens, UniProt P41161 1-510). Conditions: protein: recombinant; tags: N-terminal GST; dsDNA, one strand shown. In outline: as §1
The next test addresses HSF1 (Homo sapiens, UniProt Q00613 1-529). Conditions: protein: recombinant; tags: N-terminal GST; chain copies: 3; dsDNA, one strand shown. The method in brief:
as §1

The target of the next test is T2, SPIC (Homo sapiens, UniProt Q8N5J4 1-248).
T2 sequence: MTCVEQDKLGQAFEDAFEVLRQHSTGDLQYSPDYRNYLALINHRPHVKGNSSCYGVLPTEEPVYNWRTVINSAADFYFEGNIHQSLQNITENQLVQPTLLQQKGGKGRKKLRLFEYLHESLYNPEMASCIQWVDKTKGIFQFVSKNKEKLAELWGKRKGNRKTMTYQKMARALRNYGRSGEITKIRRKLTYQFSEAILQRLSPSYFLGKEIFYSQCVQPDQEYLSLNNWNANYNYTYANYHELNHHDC
Conditions: protein: recombinant; tags: N-terminal GST; dsDNA, one strand shown. The method in brief: as §1

The next test addresses ELF4 (Homo sapiens, UniProt Q99607 1-663). Conditions: protein: recombinant; tags: N-terminal GST; dsDNA, one strand shown. In outline:
as §1

In another test the target is T3, ELK4 (Homo sapiens, UniProt P28324-2 1-405).
T3 sequence: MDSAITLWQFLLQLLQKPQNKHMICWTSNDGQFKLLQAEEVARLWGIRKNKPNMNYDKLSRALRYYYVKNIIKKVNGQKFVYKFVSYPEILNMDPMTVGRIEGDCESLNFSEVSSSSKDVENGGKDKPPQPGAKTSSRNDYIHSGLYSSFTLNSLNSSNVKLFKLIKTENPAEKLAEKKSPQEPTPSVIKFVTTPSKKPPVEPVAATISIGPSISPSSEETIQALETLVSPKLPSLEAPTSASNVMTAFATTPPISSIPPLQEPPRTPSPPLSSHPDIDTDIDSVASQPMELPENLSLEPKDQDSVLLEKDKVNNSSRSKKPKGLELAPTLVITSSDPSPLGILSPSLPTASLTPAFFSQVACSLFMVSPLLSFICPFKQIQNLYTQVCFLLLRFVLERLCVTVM
Conditions: protein: recombinant; tags: N-terminal GST; dsDNA, one strand shown. The method in brief: as §1

For a further test, the target named is T4, ETV2 (Homo sapiens, UniProt O00321 1-342).
T4 sequence: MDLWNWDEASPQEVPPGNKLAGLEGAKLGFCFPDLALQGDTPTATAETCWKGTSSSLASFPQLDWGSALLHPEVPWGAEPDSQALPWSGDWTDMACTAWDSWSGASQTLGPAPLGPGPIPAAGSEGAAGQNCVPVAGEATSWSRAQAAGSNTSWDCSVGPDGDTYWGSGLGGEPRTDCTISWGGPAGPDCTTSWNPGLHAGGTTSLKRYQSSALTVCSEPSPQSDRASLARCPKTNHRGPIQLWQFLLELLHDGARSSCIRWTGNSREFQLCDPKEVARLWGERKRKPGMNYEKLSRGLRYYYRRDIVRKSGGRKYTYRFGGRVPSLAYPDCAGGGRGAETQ
Conditions: protein: recombinant; tags: N-terminal GST; dsDNA, one strand shown. The method in brief:
as §1

The next test concerns the target T5, ELF3 (Homo sapiens, UniProt P78545 1-371).
T5 sequence: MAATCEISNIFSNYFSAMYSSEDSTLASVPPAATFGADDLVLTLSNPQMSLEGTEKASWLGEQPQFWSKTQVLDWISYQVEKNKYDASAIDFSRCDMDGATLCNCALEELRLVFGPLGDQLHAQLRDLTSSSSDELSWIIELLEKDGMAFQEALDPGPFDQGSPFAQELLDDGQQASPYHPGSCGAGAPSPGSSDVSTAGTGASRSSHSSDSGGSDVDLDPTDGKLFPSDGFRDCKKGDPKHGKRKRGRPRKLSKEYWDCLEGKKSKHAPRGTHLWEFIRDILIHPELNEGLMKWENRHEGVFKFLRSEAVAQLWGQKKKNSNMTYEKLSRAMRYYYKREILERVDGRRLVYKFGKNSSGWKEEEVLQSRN
Conditions: protein: recombinant; tags: N-terminal GST; dsDNA, one strand shown. In outline: as §1

In the next test the target is CRX (Homo sapiens, UniProt O43186 1-299). Conditions: protein: recombinant; tags: N-terminal GST; dsDNA, one strand shown. The method in brief: as §1
Another test concerns the target ETV1 (Homo sapiens, UniProt P50549 1-477). Conditions: protein: recombinant; tags: N-terminal GST; dsDNA, one strand shown. In outline: as §1
Another test addresses T6, ERF (Homo sapiens, UniProt P50548 1-548).
T6 sequence: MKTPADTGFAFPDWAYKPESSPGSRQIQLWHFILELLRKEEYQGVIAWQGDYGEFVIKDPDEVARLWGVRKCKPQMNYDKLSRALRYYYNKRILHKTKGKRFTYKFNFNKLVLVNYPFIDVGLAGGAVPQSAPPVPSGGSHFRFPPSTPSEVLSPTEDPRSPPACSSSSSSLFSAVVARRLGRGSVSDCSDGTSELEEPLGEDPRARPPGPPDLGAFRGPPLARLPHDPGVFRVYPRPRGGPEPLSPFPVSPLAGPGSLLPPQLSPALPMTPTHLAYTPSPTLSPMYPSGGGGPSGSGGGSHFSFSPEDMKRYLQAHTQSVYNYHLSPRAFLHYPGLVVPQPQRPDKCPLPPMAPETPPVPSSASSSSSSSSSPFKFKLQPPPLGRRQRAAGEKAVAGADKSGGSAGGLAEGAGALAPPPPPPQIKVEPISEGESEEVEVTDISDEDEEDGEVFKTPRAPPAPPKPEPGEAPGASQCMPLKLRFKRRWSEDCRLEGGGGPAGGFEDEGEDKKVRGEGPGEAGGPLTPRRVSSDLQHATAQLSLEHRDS
Conditions: protein: recombinant; tags: N-terminal GST; dsDNA, one strand shown. In outline: as §1

Another test addresses T7, ETV3L (Homo sapiens, UniProt Q6ZN32 1-361).
T7 sequence: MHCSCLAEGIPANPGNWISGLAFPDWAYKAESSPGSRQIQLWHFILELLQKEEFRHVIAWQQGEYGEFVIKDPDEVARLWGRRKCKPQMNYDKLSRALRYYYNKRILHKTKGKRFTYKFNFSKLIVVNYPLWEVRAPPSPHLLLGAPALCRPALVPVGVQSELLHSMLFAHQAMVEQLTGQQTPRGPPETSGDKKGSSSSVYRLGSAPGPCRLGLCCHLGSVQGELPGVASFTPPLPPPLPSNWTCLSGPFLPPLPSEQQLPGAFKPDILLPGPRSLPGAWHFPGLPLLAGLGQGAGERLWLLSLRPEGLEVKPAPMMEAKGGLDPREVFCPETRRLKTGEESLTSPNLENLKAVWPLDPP
Conditions: protein: recombinant; tags: N-terminal GST; dsDNA, one strand shown. The method in brief:
as §1

The next test deals with T8, ETS2 (Homo sapiens, UniProt P15036 1-469).
T8 sequence: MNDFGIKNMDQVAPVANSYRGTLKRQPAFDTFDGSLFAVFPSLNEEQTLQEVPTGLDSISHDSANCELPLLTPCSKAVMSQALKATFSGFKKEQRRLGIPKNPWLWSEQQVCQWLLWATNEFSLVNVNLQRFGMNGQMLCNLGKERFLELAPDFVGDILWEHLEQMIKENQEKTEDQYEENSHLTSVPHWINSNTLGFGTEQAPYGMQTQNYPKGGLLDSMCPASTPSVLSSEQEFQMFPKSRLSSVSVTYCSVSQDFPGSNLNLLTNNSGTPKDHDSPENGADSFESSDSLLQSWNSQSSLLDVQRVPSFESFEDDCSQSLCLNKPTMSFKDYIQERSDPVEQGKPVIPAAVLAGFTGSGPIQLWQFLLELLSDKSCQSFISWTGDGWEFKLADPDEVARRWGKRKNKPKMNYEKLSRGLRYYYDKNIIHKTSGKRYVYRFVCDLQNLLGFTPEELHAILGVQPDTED
Conditions: protein: recombinant; tags: N-terminal GST; dsDNA, one strand shown. The method in brief: as §1

Another test addresses T9, SPDEF (Homo sapiens, UniProt O95238 1-335).
T9 sequence: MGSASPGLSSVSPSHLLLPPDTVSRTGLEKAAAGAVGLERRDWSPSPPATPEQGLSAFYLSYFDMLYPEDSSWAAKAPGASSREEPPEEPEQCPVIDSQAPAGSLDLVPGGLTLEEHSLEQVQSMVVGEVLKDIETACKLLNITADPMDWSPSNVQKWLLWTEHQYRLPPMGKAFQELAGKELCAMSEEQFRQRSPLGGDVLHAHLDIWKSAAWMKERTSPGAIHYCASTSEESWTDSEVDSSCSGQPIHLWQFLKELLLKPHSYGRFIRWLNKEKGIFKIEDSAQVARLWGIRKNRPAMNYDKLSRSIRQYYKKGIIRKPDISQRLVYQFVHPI
Conditions: protein: recombinant; tags: N-terminal GST; dsDNA, one strand shown. In outline:
as §1

In the next test the target is T10, ETV7 (Homo sapiens, UniProt Q9Y603 1-341).
T10 sequence: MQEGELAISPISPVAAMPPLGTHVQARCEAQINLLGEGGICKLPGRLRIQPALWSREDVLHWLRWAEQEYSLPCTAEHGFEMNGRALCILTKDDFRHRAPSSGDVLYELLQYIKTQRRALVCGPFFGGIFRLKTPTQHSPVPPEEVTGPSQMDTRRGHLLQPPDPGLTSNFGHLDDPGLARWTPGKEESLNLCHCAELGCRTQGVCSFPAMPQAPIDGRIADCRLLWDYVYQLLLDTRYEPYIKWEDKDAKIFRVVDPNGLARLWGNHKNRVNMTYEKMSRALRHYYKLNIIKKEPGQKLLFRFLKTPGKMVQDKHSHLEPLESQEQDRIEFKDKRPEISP
Conditions: protein: recombinant; tags: N-terminal GST; dsDNA, one strand shown. The method in brief:
as §1

The target in the next test is T11, ELF5 (Homo sapiens, UniProt Q9UKW6-2 1-255).
T11 sequence: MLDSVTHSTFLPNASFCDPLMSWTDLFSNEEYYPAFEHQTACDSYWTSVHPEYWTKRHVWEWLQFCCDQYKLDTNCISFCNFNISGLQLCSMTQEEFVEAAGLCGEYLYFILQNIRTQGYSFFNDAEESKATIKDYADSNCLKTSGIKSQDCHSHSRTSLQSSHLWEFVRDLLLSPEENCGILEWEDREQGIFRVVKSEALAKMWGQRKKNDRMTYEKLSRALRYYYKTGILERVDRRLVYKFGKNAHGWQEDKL
Conditions: protein: recombinant; tags: N-terminal GST; dsDNA, one strand shown. The method in brief:
as §1

For a further test, the target named is T12, ETV3 (Homo sapiens, UniProt P41162-2 1-143).
T12 sequence: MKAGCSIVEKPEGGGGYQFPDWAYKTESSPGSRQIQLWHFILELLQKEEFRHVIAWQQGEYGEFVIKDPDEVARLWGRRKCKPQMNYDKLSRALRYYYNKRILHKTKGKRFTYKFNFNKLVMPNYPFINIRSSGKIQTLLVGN
Conditions: protein: recombinant; tags: N-terminal GST; dsDNA, one strand shown. The method in brief:
as §1

In the next test the target is ETV6 (Homo sapiens, UniProt P41212 1-452). Conditions: protein: recombinant; tags: N-terminal GST; dsDNA, one strand shown. The method in brief: as §1
Chain of ETV6 (P41212 whole entry): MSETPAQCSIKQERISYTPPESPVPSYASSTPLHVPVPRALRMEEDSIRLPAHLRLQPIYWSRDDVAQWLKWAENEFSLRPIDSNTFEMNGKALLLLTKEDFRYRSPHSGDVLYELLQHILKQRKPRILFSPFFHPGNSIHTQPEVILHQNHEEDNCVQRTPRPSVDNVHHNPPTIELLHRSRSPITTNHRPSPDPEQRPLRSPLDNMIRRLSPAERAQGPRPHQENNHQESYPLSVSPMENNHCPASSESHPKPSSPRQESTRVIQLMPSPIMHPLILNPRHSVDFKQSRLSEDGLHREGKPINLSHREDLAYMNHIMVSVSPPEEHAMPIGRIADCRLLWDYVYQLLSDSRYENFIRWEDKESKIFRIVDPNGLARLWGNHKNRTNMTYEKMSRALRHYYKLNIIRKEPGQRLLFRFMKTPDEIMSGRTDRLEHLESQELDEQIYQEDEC

Chain of ETV5 (P41161 whole entry): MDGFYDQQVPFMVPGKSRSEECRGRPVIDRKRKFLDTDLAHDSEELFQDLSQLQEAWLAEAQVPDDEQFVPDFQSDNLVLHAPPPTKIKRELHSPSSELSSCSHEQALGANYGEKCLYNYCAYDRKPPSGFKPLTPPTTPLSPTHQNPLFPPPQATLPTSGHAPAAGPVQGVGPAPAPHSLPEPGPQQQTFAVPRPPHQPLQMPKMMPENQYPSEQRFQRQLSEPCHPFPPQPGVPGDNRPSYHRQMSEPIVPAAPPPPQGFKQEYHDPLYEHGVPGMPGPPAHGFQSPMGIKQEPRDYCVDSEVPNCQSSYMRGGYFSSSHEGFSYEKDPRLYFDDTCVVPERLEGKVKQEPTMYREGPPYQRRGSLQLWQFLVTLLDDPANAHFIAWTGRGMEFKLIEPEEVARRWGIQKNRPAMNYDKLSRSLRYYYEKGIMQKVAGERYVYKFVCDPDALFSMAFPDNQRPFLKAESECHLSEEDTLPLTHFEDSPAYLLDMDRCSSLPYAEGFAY
Chain of CRX (O43186 whole entry): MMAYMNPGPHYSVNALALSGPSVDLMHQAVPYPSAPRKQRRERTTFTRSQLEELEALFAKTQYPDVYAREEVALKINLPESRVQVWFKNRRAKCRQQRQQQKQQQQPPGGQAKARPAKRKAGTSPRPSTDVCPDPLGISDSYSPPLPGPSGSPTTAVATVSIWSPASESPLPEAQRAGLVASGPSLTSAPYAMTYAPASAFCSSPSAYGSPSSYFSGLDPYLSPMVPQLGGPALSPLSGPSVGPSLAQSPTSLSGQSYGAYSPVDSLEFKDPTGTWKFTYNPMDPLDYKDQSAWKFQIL
Chain of ETV1 (P50549 whole entry): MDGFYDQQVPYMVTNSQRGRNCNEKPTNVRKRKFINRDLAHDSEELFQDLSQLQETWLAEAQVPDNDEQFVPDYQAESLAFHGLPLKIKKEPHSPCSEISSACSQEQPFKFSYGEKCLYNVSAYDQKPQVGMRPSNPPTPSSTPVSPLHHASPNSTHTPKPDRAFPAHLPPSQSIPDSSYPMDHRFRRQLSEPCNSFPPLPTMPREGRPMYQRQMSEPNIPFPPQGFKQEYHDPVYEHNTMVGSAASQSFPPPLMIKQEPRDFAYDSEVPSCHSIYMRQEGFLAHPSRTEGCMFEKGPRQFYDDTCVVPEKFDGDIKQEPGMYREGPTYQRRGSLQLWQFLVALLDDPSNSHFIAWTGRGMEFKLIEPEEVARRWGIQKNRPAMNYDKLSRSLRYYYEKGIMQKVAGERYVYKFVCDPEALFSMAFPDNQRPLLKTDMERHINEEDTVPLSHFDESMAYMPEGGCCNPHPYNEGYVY
Chain of HSF1 (Q00613 whole entry): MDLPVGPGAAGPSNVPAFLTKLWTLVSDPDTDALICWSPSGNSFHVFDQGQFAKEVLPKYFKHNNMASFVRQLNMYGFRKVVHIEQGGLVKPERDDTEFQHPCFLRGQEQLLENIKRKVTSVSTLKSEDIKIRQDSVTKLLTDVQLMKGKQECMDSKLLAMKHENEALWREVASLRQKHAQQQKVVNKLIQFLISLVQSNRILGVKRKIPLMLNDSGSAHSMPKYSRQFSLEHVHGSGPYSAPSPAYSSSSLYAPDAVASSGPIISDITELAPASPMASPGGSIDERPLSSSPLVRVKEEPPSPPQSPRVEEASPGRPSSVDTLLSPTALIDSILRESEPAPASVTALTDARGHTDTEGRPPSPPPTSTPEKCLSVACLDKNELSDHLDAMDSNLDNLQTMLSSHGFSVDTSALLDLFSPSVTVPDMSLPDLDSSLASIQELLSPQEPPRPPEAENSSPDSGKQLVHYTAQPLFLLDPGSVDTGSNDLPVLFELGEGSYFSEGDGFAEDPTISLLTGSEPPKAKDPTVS
Chain of ELF4 (Q99607 whole entry): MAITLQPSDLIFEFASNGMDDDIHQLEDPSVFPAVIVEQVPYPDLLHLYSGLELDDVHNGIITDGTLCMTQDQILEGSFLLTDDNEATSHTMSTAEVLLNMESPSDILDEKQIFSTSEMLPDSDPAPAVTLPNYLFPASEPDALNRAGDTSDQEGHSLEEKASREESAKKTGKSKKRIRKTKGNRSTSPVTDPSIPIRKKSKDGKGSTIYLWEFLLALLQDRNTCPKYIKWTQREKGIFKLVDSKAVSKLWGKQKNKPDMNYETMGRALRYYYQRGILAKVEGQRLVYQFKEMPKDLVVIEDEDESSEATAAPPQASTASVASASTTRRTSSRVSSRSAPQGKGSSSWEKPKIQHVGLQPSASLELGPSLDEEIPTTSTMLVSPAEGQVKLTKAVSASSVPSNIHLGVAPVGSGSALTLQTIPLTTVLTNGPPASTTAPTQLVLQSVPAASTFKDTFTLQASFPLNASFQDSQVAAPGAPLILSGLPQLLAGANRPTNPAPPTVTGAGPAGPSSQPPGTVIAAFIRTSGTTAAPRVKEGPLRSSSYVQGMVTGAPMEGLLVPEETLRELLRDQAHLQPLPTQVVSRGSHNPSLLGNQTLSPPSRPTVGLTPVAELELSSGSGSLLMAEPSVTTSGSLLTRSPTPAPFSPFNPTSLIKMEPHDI

TCCTGC: the binding signal with FEV was 1.62 fold enrichment (6-mer frequency, TF over GST control); in the test with ETV5, 1.83 fold enrichment (6-mer frequency, TF over GST control); with HSF1, 1.25 fold enrichment (6-mer frequency, TF over GST control); in the test with SPIC, 1.68 fold enrichment (6-mer frequency, TF over GST control); with ELF4, 1.56 fold enrichment (6-mer frequency, TF over GST control); with ELK4 it was 1.36 fold enrichment (6-mer frequency, TF over GST control). Besides, the binding signal with ETV2 was 1.49 fold enrichment (6-mer frequency, TF over GST control); with ELF3 it was 1.75 fold enrichment (6-mer frequency, TF over GST control); with CRX, 1.26 fold enrichment (6-mer frequency, TF over GST control); in the test with ETV1, 1.6 fold enrichment (6-mer frequency, TF over GST control); in the test with ERF it was 1.43 fold enrichment (6-mer frequency, TF over GST control); with ETV3L, 1.71 fold enrichment (6-mer frequency, TF over GST control). In addition, the binding signal was 1.65 fold enrichment (6-mer frequency, TF over GST control) with ETS2; 1.98 fold enrichment (6-mer frequency, TF over GST control) in the test with SPDEF; 1.69 fold enrichment (6-mer frequency, TF over GST control) with ETV7; 2.12 fold enrichment (6-mer frequency, TF over GST control) in the test with ELF5; 1.73 fold enrichment (6-mer frequency, TF over GST control) with ETV3; 1.77 fold enrichment (6-mer frequency, TF over GST control) with ETV6.
